From PubChem
D2 PAM-1 – HTS Assay for Positive Allosteric Modulators of the Human D2 Dopamine Receptor: Primary Screen for Potentiators; D(2) dopamine receptor (Homo sapiens), P14416; HEK293 T-REx D2, calcium flux, EC20 dopamine potentiation; potentiation, % at 10 µM; hit rate 0.34% among 340,000; AID 485347, 2010;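 active = potentiation over 3 SD above the plate norm, cut at about 30% in these data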; note: 0% is about no effect
Target sequence (P14416 whole entry, looked up): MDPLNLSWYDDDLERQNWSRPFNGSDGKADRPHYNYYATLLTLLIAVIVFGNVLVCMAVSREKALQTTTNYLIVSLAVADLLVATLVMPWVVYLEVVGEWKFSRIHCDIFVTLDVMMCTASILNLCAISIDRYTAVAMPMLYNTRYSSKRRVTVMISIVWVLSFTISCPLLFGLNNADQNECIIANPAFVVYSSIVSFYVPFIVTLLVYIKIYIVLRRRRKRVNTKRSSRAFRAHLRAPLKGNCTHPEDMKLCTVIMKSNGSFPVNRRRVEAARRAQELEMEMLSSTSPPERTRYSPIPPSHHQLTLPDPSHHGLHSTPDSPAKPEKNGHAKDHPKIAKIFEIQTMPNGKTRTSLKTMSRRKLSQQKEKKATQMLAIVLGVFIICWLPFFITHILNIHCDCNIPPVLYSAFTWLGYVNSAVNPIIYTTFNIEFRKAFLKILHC
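Potentiation of an EC20 dopamine calcium response measured kinetically over 180 s, after a preceding 180 s compound-only read flagging agonists. Cells: inducible Hek293 Trex D2 line, 4000/well, cultured overnight at 30 C before dye loading.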
D2 ag-1 – Beta-Arrestin HTS for Positive Allosteric Modulators of the Human D2 Dopamine Receptor: Agonists. D(2) dopamine receptor (Homo sapiens), P14416. DiscoveRx PathHunter D2 beta-arrestin, luminescence, 90 min; 100% = 57 uM dopamine signal. activation, % (test concentration not listed). hit rate 0.084% among 360,000. AID 624465, 2012; in the data active = activation above about 40%
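DiscoveRx PathHunter D2 beta-arrestin cells (2,100/well) attached overnight, then compound-stimulated 90 min at 37 C in HBSS/10 mM HEPES/0.1% Tween-20 buffer; beta-galactosidase complementation read by luminescence after 1 h at ambient temperature. Dopamine 57 uM final (EC100) as control.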
D2 PAM-2 – Beta-Arrestin HTS for Positive Allosteric Modulators of the Human D2 Dopamine Receptor: Potentiators; DiscoveRx D2 beta-arrestin cells, luminescence, 90 min; 100% = 57 uM dopamine signal; potentiation, % (test concentration not listed); hit rate 0.23% among 360,000; AID 624464, 2012; in the data active = potentiation above about 50%
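PathHunter D2 cells, attached overnight at 37 deg C, received compound in DMSO plus dopamine at EC20 (50 nM final) for 90 min at 37 deg C. Beta-arrestin recruitment was read as luminescence after 1 h with detection reagent at ambient temperature.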
D2 antagonist – HTS Assay for Allosteric Antagonists of the Human D2 Dopamine Receptor: Primary Screen for Antagonists; D(2) dopamine receptor (Homo sapiens), P14416; HEK293 TREx D2 cells, calcium flux, dopamine EC80; inhibition, % at 10 µM; hit rate 2% among 340,000; in the data active = inhibition above about 30%; inactive = below that, where a call was filed; note: 0% is about no effect
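Calcium flux kinetic readout in an inducible HEK293 TREx D2 line plated overnight at 30 C. After 180 s compound exposure, an EC80 dopamine challenge follows with another 180 s kinetic read to detect antagonism.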
D2 ag-2 – HTS Assay for Allosteric Agonists of the Human D2 Dopamine Receptor: Primary Screen for Agonists; D(2) dopamine receptor (Homo sapiens), P14416; HEK293 T-REx D2 cells, calcium flux agonist mode; activation, % at 2 µM; hit rate 0.53% among 340,000;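 active = activation over 3 SD above normal in the single-dose calcium agonist read, cut at about 30% in these data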; note: 0% is about no effect
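Agonism is scored from calcium flux in a force-coupled, inducible HEK293 cell line expressing D2, read kinetically for 180 s after compound addition against dopamine controls.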
* marks the source's active call; other numbers are inactive results; / = no result shown; ! = repeats disagree. The list is not random: actives were taken first. Their share in the collection is about 2.4%.

SMILES	D2 PAM-1	D2 ag-1	D2 PAM-2	D2 antagonist	D2 ag-2
CNC(=O)N(O)C1N(/N=C/c2ccc(SC)cc2)C(=S)SC1(C)C (centres undefined)	5.8	6.6	-6.1	-2.3	7.2
Cc1oc2ccc(OS(C)(=O)=O)cc2c1C(=O)OC(C)C	/	0.0	-2.1	-18.1	0.2
CCOC(=O)Cc1cc(=O)n2[nH]c(C)c(-c3ccc(OC)cc3)c2n1	30.8*	-1.0	-15.1	-12.4	-0.7
COC(=O)C1CCN(C(=O)c2sc3nc(-c4ccc(F)cc4)cn3c2C)CC1	30.5*	0.9	-5.7	-3.5	-1.0
COc1ccccc1N1CCN(C/C(C)=C/c2ccccc2)CC1	-23.0	-1.6	-17.7	74.1*	0.1
CC1CCCC(NC(=O)COC(=O)c2cccc(NS(=O)(=O)/C=C/c3ccccc3)c2)C1C (centres undefined)	17.3	1.6	25.2	49.8*	-0.7
CCN(CC)CCn1c(NS(=O)(=O)c2ccc(C)cc2)nc2ccccc21	-19.4	-2.4	-40.0	51.4*	0.0
Cc1c(Cl)c([N+](=O)[O-])nn1CC(=O)NCc1cccnc1	-1.6	2.9	0.3	39.3*	-0.4
COc1cc(CNCCCN2CCOCC2)cc(Br)c1OCC(=O)N1CCCCC1	7.5	-2.7	-5.5	32.3*	0.0
Cc1cc(C)cc(NC(=O)CSc2n[nH]c(-c3cccnc3)n2)c1	-4.4	-5.2	-8.6	6.1	-0.7
CCOc1ccccc1NC(=O)CSc1nnnn1-c1ccc(C(=O)OC)cc1	8.0	-1.4	-6.9	49.9*	-0.6
O=C(NCCS(=O)(=O)N1CCN(c2ccc(F)cc2)CC1)C1CC(=O)N(c2ccccc2)C1 (centres undefined)	-9.3	-0.5	6.1	-11.3	-0.1
CC(C)NC(=O)C1(c2ccccc2)CCOCC1	34.9*	-2.8	-15.5	-26.0	1.3
NC(=O)C1CN(S(=O)(=O)c2ccc(Cl)cc2F)c2ccccc2O1 (centres undefined)	2.1	-4.2	-1.0	-10.7	-2.0
O=C(NC(=S)N1CCOCC1)C12CCC3CC(CC(C3)C1)C2	31.1*	-3.6	-5.4	-16.2	-1.4
Cc1ccc(S(=O)(=O)N2CCN(C(=O)C3CC3C)CC2)c(C)c1 (centres undefined)	-0.3	-8.4	5.4	-6.1	-0.1
CC1(C)CC(=O)C2=C(C1)OC(N)=C(C#N)C21CCN(Cc2ccccc2)CC1	6.6	2.4	-22.3	-15.7	3.0
COCCn1c(SCc2nc3sc(C(=O)OC)c(C)c3c(=O)[nH]2)nc2ccccc21	-4.6	-1.8	-18.6	30.6*	0.7
COc1ccc(NC(=O)CS(=O)(=O)c2cn(CC(=O)N(C(C)C)C(C)C)c3ccccc23)c(OC)c1	9.9	0.2	11.7	13.0	-0.8
O=c1c2ccccc2[nH]c(=S)n1CCCN1CCC(Cc2ccccc2)CC1	-27.7	0.7	-24.5	81.8*	-1.5
CCOc1ccccc1OCCOCCN1CCN(Cc2ccccc2)CC1	-20.8	0.2	-24.3	-15.4	0.4
O=C(CNc1cccc([N+](=O)[O-])c1)NC(=O)NC1CCCCC1	/	0.0	-6.0	/	/
CC(C)C[C@H]1CN=C(Nc2ccccc2)N1CCc1ccc(F)cc1	-18.0	-0.7	-67.1	73.5*	59.4*
Cc1ccc(-n2ncc3c2CC(C)(C)CC3NC(=O)CN2CCCC2=O)cc1 (centres undefined)	-8.1	-1.3	7.4	9.1	0.5
O=c1cc(CN2CCN(C/C=C/c3ccccc3)CC2)c2cc(O)ccc2o1	-21.6	1.4	-27.0	82.5*	0.7
SMILES	D2 PAM-1	D2 ag-1	D2 PAM-2	D2 antagonist	D2 ag-2
COc1ccc(/C(N)=N/OC(=O)c2ccc3c(c2)OCO3)cc1OC	1.2	11.7	84.3*	-10.2	-0.1
C=CCn1c(-c2csc(-c3ccccc3)n2)n[nH]c1=S	48.4*	-4.0	-15.4	-27.5	0.3
O=C(C1CCC(CNc2c(N3CCCCC3)c(=O)c2=O)CC1)N1CCN(c2ccccn2)CC1 (centres undefined)	3.3	-3.4	-7.2	-6.3	0.4
CCOC(=O)N1CCN(CC(O)COCc2ccc(Cl)cc2)CC1 (centres undefined)	14.8	-0.7	-11.4	-8.0	1.1
O=C(CN1CCOCC1)Nc1scc(-c2ccccc2)c1C(=O)N1CCOCC1	-5.2	-0.7	1.9	9.4	-0.1
Cc1cc(C)c(C#N)c(SCS(=O)Cc2ccccc2)n1 (centres undefined)	-2.6	1.8	-6.8	-13.1	-1.2
COc1cc(N)c(Cl)cc1C(=O)OCC(=O)N1CCc2ccccc21	7.1	0.7	-2.9	-3.1	1.5
O=C(N/N=C/c1ccc(F)cc1)c1cc(-c2ccc3c(c2)OCO3)n[nH]1	-1.0	2.0	-12.9	1.7	-0.1
CC1c2ccccc2SC(CCCN(C)C)c2ccccc21 (centres undefined)	-26.9	-2.0	-39.0	50.5*	5.7
CCn1cc([N+](=O)[O-])c(C(=O)Nc2ccn(Cc3ccccc3F)n2)n1	2.0	-1.0	-2.1	3.7	-0.1
CC1CN(c2ccc([N+](=O)[O-])cc2F)CCN1C(=O)c1ccco1 (centres undefined)	-21.7	-0.4	-7.4	12.5	-0.8
COc1ccccc1N1CCN(Cc2ccc(O)c3ncccc23)CC1	15.9	-9.9	-28.3	-25.7	-0.4
CCC(Sc1nc2cc(OC)c(OC)cc2c(=O)n1Cc1ccc(OC)cc1)C(=O)NCCOC (centres undefined)	31.0*!	-2.4	-2.0	-0.8	-0.2
Oc1ccccc1N=Cc1c(O)ccc2ccccc12	14.7	8.1	-7.1	-2.4	24.1
CC(C)(Oc1ccc(Cl)cc1)C(=O)N1CCN(c2ccccn2)CC1	2.1	-3.3	-19.9	43.0*	-0.8
COc1ccc(/C=C/C(=O)c2ccc(C(=O)/C=C/c3ccc(OC)c(OC)c3)cc2)cc1OC	0.6	6.4	-2.1	33.6*	3.3
CCN(CC)CC(O)COc1ccccc1C(=O)CCc1ccccc1 (centres undefined)	-16.4	1.2	-18.9	-16.1	0.4
COc1ccc(Cl)cc1NC(=O)CN(C)C(=O)c1ccc(C)s1	3.0	-0.3	-3.1	-0.6	-0.5
FC(F)(F)c1cccc(CN2CCC(c3cc(-c4cccs4)n[nH]3)CC2)c1	-33.0	3.0	-16.1	83.9*	0.1
O=C(CN1CCN(c2ccccn2)CC1)Nc1ccccc1	8.0	6.2	-10.5	31.4*	0.9
O=C(NCc1ccc2c(c1)CCO2)Nc1cccc(C(F)(F)F)c1	-8.4	-2.0	-14.0	39.8*	0.0
Cc1ccc(C2CC(c3ccccc3)=NN2c2ccccc2)o1 (centres undefined)	-2.6	-5.8	-8.9	35.6*	-0.9
CCOc1ccc(CCn2c(-c3ccco3)nc3ccccc3c2=O)cc1OCC	-22.5	-2.2	0.8	35.8*	0.4
O=C(Nc1nnc(SCC(=O)N2CCCCC2)s1)C1CCCCC1	37.2*	-2.6	5.1	7.5	0.3
